Experimental data from ChEMBL document CHEMBL3988442, “University of Dundee, Small-Polar-MMV Screening Library” (2021).
Screen size: about 48,000 compounds; about 13,000 (27%) showed an effect of 50% or more. Some of the results follow.

System: Wolbachia pipientis
Assay: Anti-Wolbachia Cell-Based Screen
Type: functional
Set-up: scale not given: in the data most compounds retested in dose-response had high values
Conditions: 5 µM

Compound	Percent Effect
COc1cccc2c1ccn2CC(=O)Nc1nc[nH]n1	91.25%
CCc1csc(C2CCCN(C(=O)c3ccccn3)C2)n1 (stereo unspecified)	106.7%
COCCC(=O)NCc1cccnc1-n1cnc2ccccc21	-10.59%
CS(=O)(=O)NC[C@H]1OC[C@@H]2CCN(C(=O)c3cccnc3)C[C@@H]21	-2.955%
O=C(O)C(F)(F)F.O=C(O)C(F)(F)F.O=C(O)C(F)(F)F.c1ccc(Cn2cc3c(n2)C(CNCC2CCOCC2)OCC3)nc1 (stereo unspecified)	3.019%
Cn1cc(CNCC2(N3CCCCC3)Cc3ccccc3C2)cn1	-0.5934%
Cc1nnc(C2Cc3ccccc3CN2Cc2ncc(C(C)(C)C)o2)o1 (stereo unspecified)	21.52%
CCN(C)CCNC(=O)Cc1nc(-c2ccco2)oc1C	-18.21%
CCc1cnc(NCc2ccccc2Cn2cccn2)nc1	6.664%
CNS(=O)(=O)c1ccc(C(=O)NCCc2ccccn2)cc1	-0.4969%
O=c1c2ccccc2ncn1Cc1cc(C2CC2)[nH]n1	98.49%
COCCNC(=O)[C@H]1C[C@@H]2CCN(Cc3nccs3)C[C@H]2O1.O=C(O)C(F)(F)F	2.995%
O=S(=O)(c1cccnc1)N1C[C@@H]2COC[C@]2(COCC2CC2)C1	5.387%
N#Cc1cc(NS(=O)(=O)c2cc(C(=O)O)cc(Cl)c2Cl)ccc1F	118.7%
CN(Cc1ccco1)C1CCC12CCN(C(=O)c1ccnnc1)CC2.O=C(O)C(F)(F)F (stereo unspecified)	-20.01%
Cc1cc(-c2ccccc2C(=O)O)nc(C2CCCN(C)C2)n1 (stereo unspecified)	123%
O=C(O)C(F)(F)F.O=C(c1cocn1)N1C[C@@H]2CN(CC3CC3)CCO[C@@H]2C1	1.689%
CC(C)OCCNC(=O)C1CCC(=O)N(C2CCCC2)C1 (stereo unspecified)	-13.5%
CN(CCC#N)C(=O)CN1CCCC1c1cccs1 (stereo unspecified)	-24.43%
Cn1cc(-c2nc(C3CCN(CC4CC4)CC3)cc3c2ncn3C)cn1	-12.1%
c1cnn(CC2CCCN2Cc2nc(-c3ccoc3)no2)c1 (stereo unspecified)	-2.106%
CCC(C)S(=O)(=O)N1CCc2nc(C3CCNCC3)ncc2C1.Cl (stereo unspecified)	105.9%

Compound	Percent Effect
O=C(c1csc(-c2cccs2)n1)N1CCN2CCCCC2C1 (stereo unspecified)	1.576%
Cc1oc(C)c(C(=O)NCc2cccc(C(N)=O)c2)c1C	95.24%
Cc1ccc(NCCCNC(=O)NCc2c(C)cc(C)[nH]c2=O)nc1	7.392%
NC(=O)c1ccc(CNCC2CCN(CCO)CC2)cc1	2.18%
Cc1nc(CN2CCc3ncnc(C4CCOC4)c3CC2)cs1.O=C(O)C(F)(F)F (stereo unspecified)	-5.983%
Cc1[nH]c2ccc(C#N)cc2c1CCNc1ncnc2c1CCNCC2	9.456%
CC(C)NC(=O)NC[C@@]1(COc2cnccn2)C[C@@H](O)[C@@H](O)C1.Cl	-2.608%
COc1ccc([C@@H]2CN(c3cc(C(=O)O)ccn3)C[C@H]2N(C)C)cc1	-11.81%
CC(C)c1nnc(CNC2CCCN(Cc3noc(C4CC4)n3)C2)o1 (stereo unspecified)	144.7%
Cc1nc(C)n(C2CCCN(C(=O)c3csc(C(C)C)n3)C2)n1 (stereo unspecified)	-3.924%
CC(=O)c1cn(CC(=O)NC(C(=O)O)C(C)C)c2ccccc12 (stereo unspecified)	-3.053%
CN(C)C(=O)COCC1CN(C2CCC2)Cc2ncn(C)c21.O=C(O)C(F)(F)F.O=C(O)C(F)(F)F (stereo unspecified)	85.57%
COCCc1noc(CN(C)C(=O)c2cccc(N3CCCC3=O)c2)n1	-10.13%
CC(=O)N1CCN(Cc2ccc(C)o2)CC2(CC(=O)N(C)C2)C1.O=C(O)C(F)(F)F (stereo unspecified)	88.46%
O=C(O)C(F)(F)F.c1csc(CN2CCO[C@H]3[C@H](OCC4CCCC4)CC[C@@H]32)n1	-7.308%
O=C(Nc1cn[nH]c1)NC1CCN(c2ccccc2OC(F)F)C1 (stereo unspecified)	-20.77%
Cc1cc(C)nc(N2CCc3ccc(OC(F)F)cc3C2)n1	7.415%
O=C(NCC(=O)N1CCCCC1)c1ccc(Cl)cc1I	-12.84%
Cc1nn(C)c(C)c1OCC(=O)NCC(O)c1ccco1 (stereo unspecified)	9.29%
Cc1nc(C)n(CC2CCCN(CCNC(=O)OC(C)(C)C)C2)n1 (stereo unspecified)	-2.681%
Cc1cnc(N2Cc3cnn(Cc4ccc(F)cc4)c3C2)nc1N(C)C	15.57%
CC(C)c1nc2cc(NC(=O)Cn3ccccc3=O)ccc2o1	6.336%

Compound	Percent Effect
CC(C#N)CN(C)Cc1c(Cl)ccc2cccnc12 (stereo unspecified)	4.156%
CCSCCn1cc(-c2ncc[nH]2)nn1	7.304%
NC(=O)c1cccc(OCCC(=O)NC2CCc3c(F)cccc32)c1 (stereo unspecified)	3.003%
O=C(O)C(F)(F)F.c1nc(COCC2CC2)c2n1CCCN(CC1CC1)C2	-4.563%
Cc1cc(C)nc(N2CCC(NCCSc3nnnn3C)CC2)n1	-14.51%
CCN(C(=O)Nc1cccnc1OC)C1CC1	-1.512%
O=C(O)c1csc(S(=O)(=O)N2CCCc3cc(OC(F)F)ccc32)c1	-5.134%
CCOC(=O)c1nnc2ccccc2c1N1CCN(CC)CC1	-7.556%
CCN1CCN(C(=O)CCc2c(C)noc2Cl)CC1	3.416%
Cn1cc(CNCCC(=O)NCc2ccccc2)c(-c2cccnc2)n1	-3.655%
COc1ccc(CC(=O)Nc2c(C)nc(N3CCCC3)nc2C)cc1	3.23%
Cc1ccc(C(=O)N2CCCC(N)CC2)cc1N1CCNC1=O (stereo unspecified)	-4.611%
c1coc(CNc2nnc(Cc3ccsc3)o2)c1	-2.731%
O=C(NCCn1ccnc1-c1cc2n(n1)CCCNC2)c1ccncc1	-0.5813%
CS(=O)(=O)N1CCCC12CCN(Cc1nccs1)C2.O=C(O)C(F)(F)F (stereo unspecified)	-1.689%
CC(C)S(=O)(=O)C(C)C(=O)NCc1cccc(N2CCCCC2=O)c1 (stereo unspecified)	12.9%
COc1cc2c(cc1OC)CN(Cc1ncccc1C(=O)O)CC2	-6.886%
Cn1ccnc1CN1C[C@@H](CN2CCCC2)[C@@H](CO)C1	2.193%
CCS(=O)(=O)N1CCc2c(cccc2NCc2nc(C)c(C)o2)C1	13.37%
O=c1oc(-c2ccc(F)cc2)nn1CN1CCSCC1	92.99%
CSc1ccc(CNC2CCN(CCc3ccncc3)CC2)cc1	-23.46%
COCCN(Cc1ccc(F)cc1Cl)C(=O)c1ccc(=O)[nH]n1	-1.923%

Compound	Percent Effect
Cc1ccnn1-c1ccc(C(=O)N2CCN(c3cnccn3)CC2)cc1	15.98%
CN1CCN(Cc2nc3ccccc3[nH]2)[C@H]2CS(=O)(=O)C[C@H]21	-11.18%
CC(C)c1nccn1C1CCCN(C(=O)c2cccc3[nH]ncc23)C1 (stereo unspecified)	-3.235%
CN1CCOC(c2cncc(CCC(=O)N(C)C)n2)C1 (stereo unspecified)	119.8%
COC(=O)c1sccc1CN1CCN(C(=O)c2ccc(C)o2)CC1	-11.02%
Cc1cc(C)n(CCNCc2cc(-c3ccc(F)cc3)c[nH]c2=O)n1	135.5%
Cc1ccccc1C(=O)N1CC(C(=O)NCC2CC2)C2(CCOCC2)C1 (stereo unspecified)	-6.965%
Cc1ncc2c(n1)C1(CCN(C(=O)C3CC3)CC1)OCC2.Cl	134.7%
COCc1nc(CN2CC(C)(c3ccccc3)CCC2=O)no1 (stereo unspecified)	5.849%
COc1cc(C(=O)N(C2CC2)C2CC(=O)NC2=O)ccc1C (stereo unspecified)	-10.25%
CC(C)CN(C(=O)COc1ccc(C(N)=O)cc1)C1CCN(C)CC1	-11.28%
Cc1nc[nH]c1-c1nc2cc(S(=O)(=O)N3CCCC3)ccc2n1C	-21.22%
O=C(c1ccccc1N1CCOCC1)N1CCCC1Cn1cccn1 (stereo unspecified)	-6.576%
Cc1ccc(CC(NC(=O)Cn2cnnn2)c2ccccn2)cc1 (stereo unspecified)	13.96%
O=C(NC1CC1)c1cnc2n1CCCC2	4.998%
CN(C)[C@H]1COC[C@@H]2CN(Cc3ccc4c(c3)OCO4)C[C@@H]21.O=C(O)C(F)(F)F.O=C(O)C(F)(F)F	-0.2221%
CC(C)CC(=O)N1C[C@@H]2CCN(c3cnccn3)C[C@@H]2C1.O=C(O)C(F)(F)F	83.3%
Cc1nc(CN2CCCC(c3nccs3)C2)cs1 (stereo unspecified)	114.8%
CCC(=O)N1CCc2[nH]cnc2C12CCN(CC1CCOC1)CC2 (stereo unspecified)	-0.5236%
O=C1N[C@@H]2CCN(C(=O)c3ccccc3)[C@@H]2C(=O)N1Cc1ccccc1	-7.073%
Cc1oc(C)c(C(=O)N2CCCN(Cc3cscn3)CC2)c1C	2.495%
CCn1cc(S(=O)(=O)N2CCCC3(CC=CNC3=O)C2)c(C)n1 (stereo unspecified)	118.1%

Compound	Percent Effect
COCC(=O)N1CCCn2c(CN3CCOCC3)nnc2C1.O=C(O)C(F)(F)F	114.9%
CCN(CC)Cc1ccc(C(=O)N2CCCC2c2cnn(C)c2)o1 (stereo unspecified)	101.4%
Cc1noc(CN2CCC(c3ccnn3CCO)CC2)n1	-5.622%
O=C(c1ccc(-n2cnnc2)cc1Cl)N1CCCC(O)(CO)CC1 (stereo unspecified)	1.549%
O=C(CC1Cn2ncnc2NC1=O)Nc1ccc(F)c(F)c1 (stereo unspecified)	110.9%
Cc1ccc(C(CNC(=O)c2c(C)noc2C(C)C)N(C)C)cc1 (stereo unspecified)	95.03%
Cc1cc2nc(CO[C@H]3CN(C)C[C@H]3F)[nH]c2cc1C	-14.61%
Cc1ccccc1CNC(=O)CN1CCCC(Cc2nccn2C)C1 (stereo unspecified)	107%
Cn1cc(C2COC3(CCN(C(=O)Cc4ccccc4)CC3)C2)cn1 (stereo unspecified)	95.06%
Cc1ccc(CN2CC[C@@H]3CN(S(C)(=O)=O)CCO[C@@H]3C2)o1	-7.086%
Cc1cc(C(=O)NCC2COCc3c(C)nnn3C2)no1 (stereo unspecified)	-12.47%
CC(Nc1ccc(CN2CCCC2=O)cc1)c1ccc(C#N)cc1 (stereo unspecified)	3.244%
Cc1noc(Cl)c1CC(=O)N1CCCC(n2cccn2)C1 (stereo unspecified)	-0.9782%
CCn1ncc2c1CCCC2NCC1=Cc2ccccc2OC1 (stereo unspecified)	-5.815%
CCN(CC)CCn1cc(NC(=O)c2ccccc2OC)cn1	7.312%
CN(Cc1nc(-c2ccco2)no1)C1CCCN(c2cccnn2)C1 (stereo unspecified)	4.985%
Cc1ccc(O[C@@H]2C[C@H]3CN(Cc4nccn4C)CCN3C2)cc1.O=C(O)C(F)(F)F.O=C(O)C(F)(F)F	-3.373%
CSCCC(=O)NCc1cc2n(n1)CCN(C(=O)N(C)C)C2	-0.4963%
